The record followed here is PubChem BioAssay AID1845 (The Scripps Research Institute Molecular Screening Center, 2009).

Screen size: about 290,000 compounds; about 490 (0.17%) were called active. Cut-off read from the data, not from the text of the source: active = inhibition above about 37%; inactive = the rest. Only a selection was taken, and actives are over-represented in it overall.

Broadly, the inhibition is the change of the read-out against control, counted positive when it falls.

The assay is described as follows: compounds displacing fluorescent DNA intercalator, primary screen, artefact control for HCV NS3 helicase inhibitor project, biochemical, FID fluorescence (AID 1845).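 Note: 0% = vehicle and 100% = reference compound; higher means more ethidium bromide displaced from hairpin DNA.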 The note with it: DNA fluorescent intercalator displacement, at 7.9 µM, hits give high values.
With `O=C(CSc1nc2nccnc2c(=O)n1Cc1cccs1)Nc1ccccc1F`, the inhibition was -11.4% (inactive).
The result for `C=CCOc1ccc(/C=C/C(=O)OCC(=O)NC2CCCCCC2)cc1` reads -19.4% (inactive); that for `Clc1nc(NC2CCCC2)nc(N2CCOCC2)n1`, -6.99% (inactive).
Then `COc1ccc(CNC(=O)C(c2ccc(O)cc2)N(Cc2ccco2)C(=O)c2snc(C(N)=O)c2N)cc1` (stereo unspecified), with -26.1% (inactive).
Consider `CCOC(=O)C1(Cc2ccccc2C)CCCN(C(=O)c2ccc(COC)o2)C1` (stereo unspecified), for which the inhibition was -43.4% (inactive).
The result for `CCC1CCCCN1CCCNC(=O)C1CCC(Cn2c(=O)[nH]c3ccccc3c2=O)CC1` (stereo unspecified) reads 2.92% (inactive); that for `CC1CN(C(=O)CCC(=O)NCc2cccnc2)c2ccccc2O1` (stereo unspecified), -10.2% (inactive); that for `Cc1ccc(S(=O)(=O)N(C)C)cc1NC(=O)C1Cc2ccccc2CN1C(=O)c1ccco1` (stereo unspecified), -29.3% (inactive).
Then `CCCc1cc(=O)oc2c(C)c(OCC(=O)Nc3ccccn3)ccc12`, with -23.4% (inactive); and `O=C(Cn1c(NCCO)nc2ccccc21)c1ccc(Cl)cc1Cl`, with 8.95% (inactive); and `NS(=O)(=O)c1ccc(CCNc2nc(C(F)(F)F)nc3ccccc23)cc1`, with -2.69% (inactive).
In the case of `Cc1ccc(C(=O)N/C(=C\c2cn(S(=O)(=O)N(C)C)c3ccccc23)C(=O)N2CCCC2)cc1`, the inhibition is -52.8% (inactive).
As for `CCn1nnnc1SCC(=O)Nc1ccc(N(C)C)cc1`, the inhibition is -4.25% (inactive).
Then `C#CCOCCOCCOCCNc1nc(N2CCN(C(=O)[C@H](Cc3ccc(O)cc3)n3cc(C(N)CC(C)C)nn3)CC2)nc(N2CCN(C(=O)[C@H](CCC(=O)O)n3cc(C(N)[C@H](C)CC)nn3)CC2)n1` (stereo partly specified), with 17.7% (inactive); and `C=CCN(Cc1nc(-c2cc(OC)c3c(c2)OCO3)oc1C)C1CCS(=O)(=O)C1` (stereo unspecified), with -27.8% (inactive); and `Cc1cc(C)c2c(n1)nn1c(N3CCOCC3)cc(C)nc21`, with -11.1% (inactive).
Then `CC(C)C[C@H]1CN=C(Nc2ccccc2)N1CC1CCCCC1`, with 3.71% (inactive); and `O=C(CCN1CCc2ccccc2C(O)(c2ccccc2)C1)c1ccc2c(c1)OCCO2` (stereo unspecified), with 13.1% (inactive); and `COc1ccc(CCNC(=O)C(=O)NCC2OCCN2S(=O)(=O)c2ccc(F)cc2)cc1OC` (stereo unspecified), with -32.4% (inactive).
Take `CCN(CC)CCNC(=O)c1sc2ncn(CC(=O)Nc3ccc(C)c(Cl)c3)c(=O)c2c1C`: the inhibition is 37% (active).
Then `CCc1ccc(-c2cc(C(=O)NN3CCN(C)CC3)c3ccccc3n2)cc1`, with 16.5% (inactive); and `Cc1cccc(NC(=O)CCN2CC(C)CC(C)C2)c1` (stereo unspecified), with 6.82% (inactive); and `CCc1c(C)c2ccc(OC3CCCCC3=O)cc2oc1=O` (stereo unspecified), with -19.1% (inactive).
As for `CCc1ccc(NC(=O)COC(=O)c2cccs2)cc1`, the inhibition was -15% (inactive).
The result for `COc1cccc(NC(=O)N2C3CCCC2CC(NC(C)=O)C3)c1` (stereo unspecified) reads -3.46% (inactive); that for `Cc1sc2nc(SCCO)n(-c3ccccc3)c(=O)c2c1C`, -17.8% (inactive); that for `O=C(c1c(F)cccc1F)N1CCN(c2ncc(Br)cn2)CC1`, -20.1% (inactive).
The result for `CCN(CC)S(=O)(=O)c1ccc(N2CCOCC2)c(NC(=O)C2CSC3(C)CCC(=O)N23)c1` (stereo unspecified) reads -32.7% (inactive); that for `CCOc1ccc(NC(=O)c2ccc(NC(=O)C3CCCO3)cc2)cc1` (stereo unspecified), -28.7% (inactive).
The result for `CC(=O)NC(CC(=O)Nc1nc(-c2ccccc2)c(C(C)=O)s1)c1ccccc1` (stereo unspecified) reads -16.9% (inactive).
Take `COc1ccc(CCNC(=O)CN2C(=O)CCSc3ccccc32)c(OC)c1`: the inhibition is -32% (inactive).
Regarding `Cc1ccc(Nc2c3c(nc4ccccc24)CCC3)cc1`, the inhibition is 6.54% (inactive).
For `Nc1nc(Nc2ccccc2)nc(NCCO)c1[N+](=O)[O-]`, the inhibition is -6.38% (inactive).
The result for `Cc1ccc(C(=O)N/C(=C/c2ccc(-c3cccc([N+](=O)[O-])c3)o2)C(=O)NCCCN(C)C)cc1` reads 41.5% (active); that for `CN(C)CCCn1c(SCc2ccc(Cl)cc2)nnc1-c1ccncc1`, 3.61% (inactive).
The result for `CN(C)C(=O)c1ccc(NC(=O)c2ccccc2-c2ccccc2)cc1` reads -15.1% (inactive); that for `Cc1cc(=O)[nH]c(Nc2cccc(Br)c2)n1`, -6.32% (inactive); that for `O=C(c1cc(S(=O)(=O)N2CCOCC2)ccc1Cl)N1CCOCC1`, -0.42% (inactive).
Then `Cc1ccccc1C(=O)N1CCN(c2ccc(NC(=O)c3cccs3)cc2)CC1`, with -49.5% (inactive); and `COc1ccc2cc(C(=O)C3CCCN(C(=O)c4sc(C)nc4C)C3)ccc2c1` (stereo unspecified), with -47.1% (inactive).
Take `CCOC(=O)c1c(NC(=S)NC(=O)c2ccco2)sc2c1CCCC2`: the inhibition was 0.98% (inactive).
With `COc1ccc(CC(=O)Nc2cc(S(=O)(=O)N3CCCCC3)ccc2N2CCN(C)CC2)cc1`, the inhibition is 39.2% (active).
The result for `CCCNC(=O)N1CCC(c2ccc3c(c2)OCO3)CC1` reads -7.97% (inactive).
The result for `NC(=O)COC(=O)c1ccc2c(c1)C(=O)N(Cc1ccco1)C2=O` reads -2.94% (inactive); that for `Cc1cccc(-c2nc(CS(=O)CC(=O)NC(C)CCc3ccccc3)c(C)o2)c1` (stereo unspecified), -57.2% (inactive); that for `CCC1CCCCN1CCCNC(=O)c1cc2c(Cl)nc3ccccc3c2s1` (stereo unspecified), 43.6% (active).
Then `CCc1cc(=O)oc2c(C)c(OCC(=O)N3CC[C@@]4(O)CCCC[C@H]4C3)ccc12`, with -29.5% (inactive); and `CC1CN(C(=O)CCC(=O)NCCCN2CCC(Cc3ccccc3)CC2)c2cc(Cl)ccc2O1` (stereo unspecified), with 41.2% (active).
Turning to `O=C(CCN1CCCO1)N1CCCC(N2CCN(c3cccc(C(F)(F)F)c3)CC2)C1` (stereo unspecified), the inhibition is -34.6% (inactive).
The result for `c1ccc2cc3c(NCCN4CCOCC4)ccnc3cc2c1` reads 63.9% (active).
Then `C/C(=N\Nc1cccc(C(=O)O)c1)c1ccc2c(c1)Nc1ccccc1S2`, with -16.1% (inactive); and `CCCNC(=O)c1ccc(N2CCC3(CC2)CC(c2ccc(Cl)cc2)=NO3)c([N+](=O)[O-])c1`, with -20% (inactive).
With `CC(C)(C)c1ccc(/C=C/C(=O)NCCCn2ccnc2)cc1`, the inhibition is 4.7% (inactive).
The result for `Oc1c(Cl)cc(Cl)c(Cl)c1Cc1c(O)c(Cl)cc(Cl)c1Cl` reads 42.8% (active).
Take `O=C(NCCN1CCOCC1)c1ccc2c(c1)ncn2C1CCCC1`: the inhibition is -5.28% (inactive).
Then `CC1CC(C)CN(S(=O)(=O)c2cccc3nonc23)C1` (stereo unspecified), with -7.76% (inactive).
Then `CN1CCN(S(=O)(=O)c2cccc(C(=O)Nc3cccc(S(N)(=O)=O)c3)c2)CC1`, with 12.4% (inactive); and `COC(=O)C1(C)NC(c2ccc(F)cc2)C2C(=O)N(c3ccccc3)C(=O)C21` (stereo unspecified), with 0.11% (inactive).
In the case of `CC(C)c1nc2cc(C(=O)NC(C)c3cnn(C)c3)ccc2o1` (stereo unspecified), the inhibition is -13.1% (inactive).
For the compound `Cc1ccc(C2CC(c3cccc(NS(C)(=O)=O)c3)=NN2S(C)(=O)=O)cc1` (stereo unspecified), the inhibition is -20.2% (inactive).
Then `CN(C)c1cccc(C(=O)N2CCC(n3nccc3NC(=O)C3CCOC3)CC2)c1` (stereo unspecified), with -16.7% (inactive); and `NC(=O)c1cc(S(=O)(=O)NCCCc2ccco2)cs1`, with -3.13% (inactive).
Then `O=C(C1CC(=O)N(c2ccc(F)cc2)C1)N1CCN(c2ccccc2)CC1` (stereo unspecified), with -24.8% (inactive); and `NS(=O)(=O)c1ccc2nc(NC(=O)CS(=O)(=O)c3ccc(F)cc3)sc2c1`, with -3.98% (inactive).
The result for `CCOc1ccc(C(O)Cn2c(=N)n(CCN3CCCCC3)c3ccccc32)cc1` (stereo unspecified) reads 40.9% (active).
`CC(=O)c1ccc(NC(=O)c2sc3nc4n(c(=O)c3c2C)CCCCC4)cc1`: the inhibition is -25.9% (inactive).
Then `O=C1C(=O)N(CCN2CCOCC2)C(c2cccc(Cl)c2)/C1=C(/O)c1ccc2c(c1)OCO2` (stereo unspecified), with -31.7% (inactive).
The result for `CCn1c(=O)c(C(=O)NCc2ccc3c(c2)OCO3)c(O)c2ccccc21` reads -4.83% (inactive); that for `CN1CCN(c2ccc(S(=O)(=O)N3CCCCC3)cc2NC(=O)Cc2ccccc2F)CC1`, 17.4% (inactive).
Turning to `Cc1cnc(C)c(N2CCN(C(=O)C3CCC(=O)N(CCc4cccc(F)c4)C3)CC2)n1` (stereo unspecified), the inhibition is -38.6% (inactive).
Turning to `COc1ccc(C(=O)COC(=O)Cn2cnc3c2c(=O)n(C)c(=O)n3C)c(OC)c1`, the inhibition was -23% (inactive).
The result for `COc1ccc(/C=C2\SC(=O)N(CCC(=O)NC3CCS(=O)(=O)C3)C2=O)cc1` (stereo unspecified) reads -25.1% (inactive); that for `CC(=O)Nc1ccc(Nc2c3ccccc3nc3ccccc23)cc1`, 70.8% (active); that for `O=C(Nc1ccc([N+](=O)[O-])cc1)OCCc1ccccn1`, 5.74% (inactive).
The result for `O=C(Nc1ccccc1F)c1ccc(Cn2cc(Br)cn2)cc1` reads -14.8% (inactive).
As to `CCCCNC(=O)C1(O)c2ccccc2NC(=O)N1c1ccc(Cl)cc1` (stereo unspecified), the inhibition was -11.7% (inactive).
The result for `O=C(NCCN1CCOCC1)c1ccc(/C=C2\Sc3ccccc3N(Cc3ccc(F)cc3)C2=O)cc1` reads 0.94% (inactive); that for `O=C(O)CCCN1C(=O)C2C3c4ccccc4C(c4ccccc43)[C@@H]2C1=O` (stereo partly specified), -12.3% (inactive).
In the case of `Cc1cccc(OCC(=O)NCCCNC(=O)c2ccccn2)c1`, the inhibition was -16.1% (inactive).
Then `CS(=O)(=O)N(CC(=O)N/N=C/c1ccccn1)c1ccc(Oc2ccccc2)cc1`, with -33.5% (inactive); and `Cc1ccc(-n2c(SCC(=O)NCCC3=CCCCC3)nc3n[nH]c(C)c3c2=N)cc1Cl`, with -27.4% (inactive).
